These results are taken from the antibiotic and cytotoxicity screens of Wong et al. (2023).

Among all 39,000 compounds or so, about 3,300 (8.5%) were called active. The sample holds actives, similar compounds and a random draw of the others, so the mix is not that of the screen.

The assay relates to HepG2. Nature of the assay: cytotoxicity call (relative viability < 0.9). To be noted: 10 µM.
For `C[C@@H]1CN([C@H](C)CO)C(=O)c2cc(NS(=O)(=O)c3ccc(F)cc3)ccc2O[C@H]1CN(C)S(=O)(=O)c1ccc(F)cc1`, the cytotoxicity call is “inactive”.
With `COc1ccc([Si](C)(C)[C@H]2[C@H](CCO)O[C@@]3(C(=O)N(Cc4ccc(N5C(=O)c6cccc7cccc5c67)cc4)c4ccccc43)[C@@H]2C)cc1`, the cytotoxicity call was “active”.
In the case of `N=C(N)N1CCc2ccccc2C1.O=S(=O)(O)O`, the cytotoxicity call was “inactive”.
As to `C[C@@H]1CN([C@H](C)CO)C(=O)c2cc(NC(=O)Nc3ccc(C(F)(F)F)cc3)ccc2O[C@@H]1CN(C)Cc1ccc(C(=O)O)cc1`, the cytotoxicity call was “inactive”.
On to `C[C@@H]1CN([C@H](C)CO)C(=O)c2cc(NC(=O)NC3CCCCC3)ccc2O[C@H]1CN(C)S(=O)(=O)c1cn(C)cn1`, for which the cytotoxicity call was “inactive”.
To `CN1CCc2nc(C(=O)N[C@@H]3C[C@@H](C(=O)N(C)C)CC[C@@H]3NC(=O)C(=O)Nc3ccc(Cl)cn3)sc2C1` belongs “inactive”.
In the case of `C[C@@H]1CCCCO[C@H](CN(C)CC2CCCCC2)[C@H](C)CN([C@H](C)CO)C(=O)c2cc(NC(=O)Nc3ccc(F)cc3)ccc2O1`, the cytotoxicity call is “active”.
As to `COc1ccc(CN(C)C[C@H]2OCCCC[C@@H](C)Oc3ccc(NC(=O)Nc4ccc(C(F)(F)F)cc4)cc3C(=O)N([C@@H](C)CO)C[C@H]2C)cc1`, the cytotoxicity call is “active”.
With `C[C@@H]1CCCCO[C@H](CN(C)CC2CCCCC2)[C@H](C)CN([C@H](C)CO)C(=O)c2cc(NC(=O)c3ccncc3)ccc2O1`, the cytotoxicity call was “inactive”.
Consider `COc1ccc(NC(=O)Nc2ccc3c(c2)CC(=O)N([C@@H](C)CO)C[C@H](C)[C@@H](CN(C)Cc2ccc(-c4ccccc4)cc2)O3)cc1`, for which the cytotoxicity call is “inactive”.
As to `Cc1ccc(S(=O)(=O)N(C)C[C@@H]2OCCCC[C@H](C)Oc3ccc(NC(=O)Nc4ccccc4)cc3C(=O)N([C@@H](C)CO)C[C@H]2C)cc1`, the cytotoxicity call was “inactive”.
For the compound `O=C(C[C@@H]1CC[C@H]2[C@@H](COC[C@@H](O)CN2C(=O)Nc2ccc(Cl)c(Cl)c2)O1)NCc1ccncc1`, the cytotoxicity call was “inactive”.
Turning to `C[C@H]1CN([C@@H](C)CO)C(=O)c2cc(NC(=O)CCCCCC(=O)Nc3ccccc3N)ccc2O[C@H]1CN(C)CC1CCCCC1`, the cytotoxicity call was “active”.
On to `COc1ccc(S(=O)(=O)Nc2ccc3c(c2)C(=O)N([C@H](C)CO)C[C@H](C)[C@@H](CN(C)C(=O)c2ccccc2)OCCCC[C@@H](C)O3)cc1`, for which the cytotoxicity call was “inactive”.
In the case of `C[C@@H]1CCCCO[C@H](CN(C)Cc2ccc(Cl)c(Cl)c2)[C@@H](C)CN([C@H](C)CO)C(=O)c2cc(NC(=O)C3CCCCC3)ccc2O1`, the cytotoxicity call was “inactive”.
Regarding `C[C@@H]1CN([C@@H](C)CO)S(=O)(=O)c2ccc(Br)cc2O[C@H]1CN(C)C(=O)Nc1ccc2c(c1)OCO2`, the cytotoxicity call is “inactive”.
In the case of `C[C@@H]1CCCCO[C@H](CN(C)Cc2ccc(C(=O)O)cc2)[C@H](C)CN([C@H](C)CO)C(=O)c2cc(NS(=O)(=O)c3ccc(F)cc3)ccc2O1`, the cytotoxicity call was “inactive”.
For the compound `C[C@H]1CCCCO[C@H](CN(C)Cc2ccc(Cl)c(Cl)c2)[C@@H](C)CN([C@@H](C)CO)C(=O)c2cc(NC(=O)c3ccccc3)ccc2O1`, the cytotoxicity call is “inactive”.
With `C[C@@H]1CN([C@@H](C)CO)C(=O)c2cc(NC(=O)NC3CCCCC3)ccc2O[C@@H](C)CCCCO[C@H]1CN(C)Cc1ccccc1`, the cytotoxicity call is “inactive”.
To `COC(=O)[C@H]1CCNCCC1=O` belongs “inactive”; to `C[C@@H]1CN([C@@H](C)CO)C(=O)c2cc(NC(=O)Nc3ccc(F)cc3)ccc2O[C@@H](C)CCCCO[C@@H]1CN(C)C(=O)c1ccccc1`, “inactive”.
Turning to `CN1CCN(S(=O)(=O)c2ccc(CN)cc2)CC1`, the cytotoxicity call was “inactive”.
For the compound `C[C@@H]1CCCCO[C@@H](CN(C)C(=O)Nc2ccc3c(c2)OCO3)[C@@H](C)CN([C@@H](C)CO)C(=O)c2cc(NC(=O)Nc3ccc(C(F)(F)F)cc3)ccc2O1`, the cytotoxicity call is “inactive”.
As for `COc1ccc(S(=O)(=O)Nc2ccc3c(c2)CC(=O)N([C@@H](C)CO)C[C@@H](C)[C@H](CN(C)C)O3)cc1`, the cytotoxicity call was “inactive”.
To `C[C@@H]1CN([C@@H](C)CO)C(=O)c2cc(NC(=O)Nc3ccc(C(F)(F)F)cc3)ccc2O[C@@H](C)CCCCO[C@H]1CN(C)C(=O)Nc1cccc2ccccc12` belongs “inactive”; to `C[C@@H]1CN([C@@H](C)CO)C(=O)c2cc(NS(=O)(=O)c3cn(C)cn3)ccc2O[C@@H](C)CCCCO[C@H]1CN(C)S(=O)(=O)c1cn(C)cn1`, “inactive”.
Turning to `C[C@H](CO)N1C[C@H](C)[C@H](CN(C)C(=O)Nc2ccc(C(F)(F)F)cc2)Oc2ccc(NC(=O)CCCCCC(=O)Nc3ccccc3N)cc2C1=O`, the cytotoxicity call was “active”.
In the case of `Clc1ccc2ncccc2c1`, the cytotoxicity call is “inactive”.
Consider `Cc1ccc(=O)n(CC(=O)O)n1`, for which the cytotoxicity call was “inactive”.
On to `C[C@H](CO)N1C[C@H](C)[C@@H](CN(C)C(=O)Nc2cccc3ccccc23)OCCCC[C@H](C)Oc2ccc(NS(=O)(=O)c3cccs3)cc2C1=O`, for which the cytotoxicity call is “active”.
`CC(=O)OC[C@H]1O[C@@H](n2cc(C)c(=O)[nH]c2=O)C[C@@H]1OC(C)=O`: the cytotoxicity call is “inactive”.
To `c1ccc(CNC2CCCCC2)nc1` belongs “inactive”; to `C[C@@H]1CCCCO[C@@H](CN(C)S(=O)(=O)c2cn(C)cn2)[C@H](C)CN([C@H](C)CO)C(=O)c2cc(NC(=O)Nc3cccc4ccccc34)ccc2O1`, “inactive”.
On to `COc1cc(C(C)=O)ccc1O`, for which the cytotoxicity call was “inactive”.
As to `CC(C)NC(=O)N(C)C[C@@H]1Oc2ccc(NC(=O)Nc3ccc4c(c3)OCO4)cc2C(=O)N([C@H](C)CO)C[C@@H]1C`, the cytotoxicity call is “inactive”.
To `C[C@@H]1NC(=O)[C@@H](N)CNC(=O)[C@H]([C@H]2CCN=C(N)N2)NC(=O)/C(=C\NC(N)=O)NC(=O)[C@H](CNC(=O)C[C@@H](N)CCCN)NC1=O` belongs “inactive”.
On to `O=C1N(Cc2ccccc2)Cc2ccccc2[C@H]2OC(c3ccc(OCCCO)cc3)=N[C@@]12Cc1ccccc1`, for which the cytotoxicity call is “inactive”.
To `C[C@H](CO)N1C[C@H](C)[C@H](CN(C)S(=O)(=O)c2ccc(Cl)cc2)Oc2ccc(NC(=O)C3CC3)cc2CC1=O` belongs “inactive”.
As for `COCC(=O)Nc1ccc2c(c1)OC[C@H](C)N(C(=O)Cc1ccccn1)C[C@H](C)[C@H](OC)CN(C)C2=O`, the cytotoxicity call is “inactive”.
On to `COc1ccc(CN(C)C[C@H]2OCCCC[C@H](C)Oc3ccc(NC(=O)Nc4cccc5ccccc45)cc3C(=O)N([C@@H](C)CO)C[C@@H]2C)cc1`, for which the cytotoxicity call is “inactive”.
